Sampled rows, rich in hits. Any-hit rate of the full collection: about 21%.
NS1 inh: inhibitors of influenza NS1 protein function. actives 0.4% (n = 270,000). AID 2326. Potency, µM (doses to about 46.1 µM); calls by dose curve; further: actives are rising curves; nearly all actives have a fitted effect of over 50% in size
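S. cerevisiae expressing influenza A NS1, grown in glucose, washed, then diluted 1:100 into pH 6.0 -URA galactose medium with 23 nl compound. Growth recovery read as OD600; NS1-free strain serves as control.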
Shiga toxin inh: Shiga toxin inhibition; Vero cells, Shiga toxin protein synthesis inhibition reporter; inhibition, % at 38.7 µM; actives 9.2% (n = 290,000); in the data active means inhibition mostly above about 28%, no sharp cut-off; inactive means mostly below about 43%
Pf growth 96h: P. falciparum growth inhibition at 96 hours. P. falciparum luciferase reporter growth, 96 h. AID 504834. actives 6.9% (n = 320,000). Potency, µM (series often up to 28.7 µM), actives largely listed as inhibitors
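Cell-based qHTS: luciferase-tagged P. falciparum in erythrocytes (2% hematocrit, 0.05% parasitemia final) incubated with compounds for 96 hours, 37 C, 5% CO2; luciferase detection reagent then added and luminescence measured.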
Cycloheximide cs: affects cycloheximide protein synthesis inhibition readout, counter-screen; cell reporter, cycloheximide protein synthesis inhibition counterscreen; max response, %; actives 12% (n = 300,000); in the data active means max response mostly above about 13%, no sharp cut-off; inactive means mostly below about 14%; further: read at 38.3 µM for the half of the compounds with a filed dose
Sm TGR inh: inhibitors of Schistosoma mansoni thioredoxin glutathione reductase | purified TGR, DTNB reduction, TNB absorbance 405 nm | Potency, µM (top dose mostly 114 µM), most hits filed as inhibitors | actives 3% (n = 360,000); further: nearly all actives have a fitted effect of over 60% in size
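TGR 20 nM + NADPH 100 uM (dispensed conc.), cpd preinc 15 min RT; start with NADPH (500 uM addition) then DTNB (15 mM addition). Kinetic TNB absorbance, 405 nm filter. Four-parameter Hill fit across titration.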
Pf growth 48h: P. falciparum growth inhibition at 48 hours (one generation); actives 5.9% (n = 310,000); P. falciparum luciferase growth in erythrocytes, 48 h; Potency, µM (top dose mostly 28.7 µM), usual class: inhibitors
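A one-generation exposure of luciferase-tagged malaria parasites in RPMI 1640/Albumax erythrocyte culture, 37 C and 5% CO2. Inhibition is inferred from decreased luminescence after adding detection reagent.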
Numbers stand for hits; 0 = inactive; ? = inconclusive; - = no result shown. Unless noted, the call rests on the fitted dose curve; in most records, active means well fitted curve in the direction sought with a large enough effect; inconclusive means small, poorly fitted or top-dose-only effect, or another doubt; inactive means no such curve, though single readings can be large; an effect the other way counts as inactive or inconclusive.

SMILES | NS1 inh | Shiga toxin inh | Pf growth 96h | Cycloheximide cs | Sm TGR inh | Pf growth 48h
COc1ccc(-c2ccc(C3C(C#N)=C(N)Oc4n[nH]c(C)c43)o2)cc1 (centres undefined) | 0 | 0 | 0 | 23.2 | 0 | 0
Cc1c(NC(=O)Nc2ccc(Cl)c(C(F)(F)F)c2)c(=O)n(-c2ccccc2)n1C | - | - | - | - | 0 | -
O=C(CCNC(=O)c1ccco1)Nc1ccc(Cl)c(C(F)(F)F)c1 | 0 | 0 | 0 | 0 | 0 | 0
O=C(CCn1cnc2onc(-c3ccc(F)cc3)c2c1=O)N1CCN(c2ccccc2F)CC1 | - | - | - | - | 0 | -
COc1ccc(-c2cc3cc(OC)c(OC)cc3c(C)n2)cc1 | 0 | 75.1 | ? | 33.7 | 0 | 0
COC(=O)c1ccccc1C(=O)N(Cc1cccnc1)CC1CCCN(C2CCCCC2)C1 (centres undefined) | 0 | 0 | 13µM | 0 | 0 | ?
CCCN1CCN(c2cc3c(cc2F)c(=O)c(S(=O)(=O)c2ccc(CC)cc2)cn3CC)CC1 | - | - | - | - | 0 | -
CCOC(=O)CNC(=O)CSc1nc(-c2ccc(C)cc2)ns1 | - | 48.0 | 0 | 0 | 0 | 0
CN(C)CCCN=c1c2ccccc2n(C)c2[nH]c(=O)n(C)c(=O)c12 | 0 | - | - | - | - | -
Cc1c(NC(=O)CN2c3ccccc3CC2C)c(=O)n(-c2ccccc2)n1C (centres undefined) | - | 0 | 0 | 0 | 0 | 0
NS(=O)(=O)c1ccc(NC(=O)Nc2ccccc2)cc1 | 0 | 0 | 0 | 0 | 0 | 0
COc1ccc(CCNC(=O)C(=O)NCC(c2ccc3c(c2)OCO3)N2CCOCC2)cc1OC (centres undefined) | - | - | - | - | 0 | -
Cc1ccc(-c2cc(C(=O)N/N=C/c3ccco3)n[nH]2)s1 | 0 | 0 | 0 | 23 | 0 | 10µM
NC(=O)COc1ccc2cc(-c3ccc(F)cc3)c(=O)oc2c1 | 0 | 35 | 0 | 21 | 0 | 0
O=C(NCc1ccccn1)c1ccc2nc(C3CCCCC3)oc2c1 | 0 | 32 | ? | 22 | 0 | 0
COC(=O)c1cccc(-n2c(=O)n(Cc3ccccc3)c(=O)c3[nH]cnc32)c1C | 0 | 0 | ? | 0 | 0 | 0
COc1ccc(C(=O)N2c3ccccc3C(=O)OC2c2ccc3c(c2)OCO3)cc1 (centres undefined) | 0 | 0 | - | 20 | 0 | 0
C[C@H](NS(=O)(=O)c1ccccc1)C(=O)OCC(=O)NC(=O)Nc1ccc2c(c1)OCCO2 | 0 | 86 | 0 | 74 | 0 | 0
CCOc1ccc(Cl)cc1CNCCCSc1nc(C)cc(C)n1 | 0 | 0 | 0 | 0 | 0 | ?
Cc1nn(-c2ccccc2)c(C)c1/C=N/NC(=O)c1ccccc1NS(=O)(=O)c1cccs1 | 0 | 0 | ? | 0 | 0 | 0
CC(C)Cn1c2c(c(=O)[nH]c1=O)C(C(F)(F)F)(C(F)(F)F)N=C(CCC1CCCCC1)N2 | 0 | 0 | 0 | 0 | 0 | 9.3µM
CCc1cccc(CC)c1-n1nnc2c(sc3nc(C)cc(C)c32)c1=O | - | - | - | - | 0 | -
COc1ccc(-c2cc3c(=O)n(CC(=O)NCc4ccc(F)cc4)ncn3n2)cc1 | 0 | 16.0 | 0 | 10.8 | 0 | 0
Cc1csc(NC(=O)C2CCN(S(=O)(=O)c3cccs3)CC2)n1 | - | 0 | 0 | 0 | 0 | 0
CN(CC(=O)Nc1ccccc1Cl)C(=O)COC(=O)CN1C(=O)NC2(CCCC2)C1=O | 0 | 0 | 0 | 0 | 0 | 0
SMILES | NS1 inh | Shiga toxin inh | Pf growth 96h | Cycloheximide cs | Sm TGR inh | Pf growth 48h
CCOc1ccc(CCNC(=O)COC(=O)c2ccc(C)c([N+](=O)[O-])c2)cc1OCC | 0 | 0 | ? | 0 | 0 | 0
CCOC(=O)c1c(S(=O)(=O)NCC(=O)Nc2cc(C)ccn2)c(C)n(C)c1C | 0 | 0 | 0 | 13 | 0 | ?
C/C(=N\NC(=O)c1ccc(F)cc1)c1ccc(N2CCOCC2)cc1 | 0 | 74 | 0 | 21 | 0 | 0
O=S(=O)(c1ccc(F)cc1)N(CCO)CC(O)Cn1c2ccccc2c2ccccc21 (centres undefined) | 0 | 0 | ? | 0 | 0 | 14.7µM
COc1ccc(-c2noc(N3CCC(C(=O)Nc4cccc(C)c4C)CC3)n2)cc1 | - | - | - | - | 0 | -
CC1CCc2onc(C(=O)O)c2C1 (centres undefined) | 0 | 0 | 0 | 0 | 0 | 0
CCCCCCCCCCCCCCCC[n+]1ccc(C(N)=O)cc1 | 0 | 0 | 0 | 0 | 0 | ?
O=C(Nc1ccc(SC(F)F)cc1)c1cc(-c2ccncc2)nc2ccccc12 | - | - | 5.2µM | - | 0 | ?
Cc1cccc(Cn2c(=O)n(Cc3ccccc3)c(=O)c3sc4ccccc4c32)c1 | - | - | - | - | 0 | -
Cc1cc2c(NC(=O)Nc3ccc(C(F)(F)F)cc3)cccc2nn1 | 0 | 0 | 9.28µM | 0 | 0 | 10.4µM
Cc1cc2c(NC(=O)CCCC(=O)O)cccc2nn1 | 0 | 0 | 0 | 0 | 0 | 0
CCOC(=O)N1CCN(C(=O)CN(C2CCCCC2)S(=O)(=O)c2c(C)cc(C)cc2C)CC1 | 0 | 0 | 10.4µM | 0 | 0 | -
N#Cc1c(-c2cccc(Br)c2)cc(-c2cccnc2)nc1N | 0 | 0 | ? | 0 | 0 | 13µM
Nc1cc(=O)[nH]c(SCc2cccc3ccccc23)n1 | 0 | 0 | 0 | 0 | 0 | ?
CCCc1cc(C(=O)NCc2cccs2)no1 | 0 | 0 | ? | 35 | 0 | -
Cc1nnc(SC(C)C(=O)N(C)C2CCCCC2)n1N (centres undefined) | - | - | ? | - | 0 | 0
CC(=O)c1cccc(NC(=S)NC(=O)c2ccc(C)cc2Cl)c1 | 0 | 90 | ? | 38 | ? | 0
O=C(NCCOc1ccc(Cl)cc1)C1CCCCC1 | - | 0 | 0 | 0 | 0 | 12µM
CCOc1ccc(NS(=O)(=O)c2coc(C(N)=O)c2)cc1 | 0 | 0 | ? | 0 | 0 | 0
CCN(CC)CCNC(=O)c1c(O)c2ccccc2n(Cc2ccccc2)c1=O | 0 | 0 | 4.15µM | 0 | 0 | 11.7µM
O=C(O)C(=O)/C(=C\c1ccc(Cl)cc1)c1ccc2ccccc2n1 | - | 166.4 | 0 | 30.1 | 0 | 0
CC(C)c1ccc(NC2CCCN(C(=O)CCc3cnn(C)c3)C2)cc1 (centres undefined) | 0 | 0 | 7.4µM | 0 | 0 | 0
CC(C)(C)OC(=O)CNC(=O)c1[nH]cnc1C(=O)Nc1ccc(Cl)cc1 | 0 | 0 | 0 | 0 | 0 | 0
Cc1ccc(C(=O)N/N=C/c2ccc([N+](=O)[O-])s2)cc1 | 0 | 0 | 0 | 0 | 0 | ?
COc1ccc(O)c(CN2CCN(CCCc3ccccc3)C(CCO)C2)c1 (centres undefined) | 0 | 0 | ? | 0 | 0 | ?
O=C(N/N=C/C=C/c1ccccc1)c1cnccn1 | 0 | 0 | 0 | 13 | 0 | -
COc1ccc(NC(=O)CCSc2nnnn2C)cc1 | - | 0 | ? | 25 | 0 | 0
Cn1cc([N+](=O)[O-])c(C(=O)Nc2ccc(-c3nc4ccccc4o3)cc2)n1 | 0 | 69 | 0 | 39 | 0 | 0
CCC1CN(C(=O)Nc2cccc3c2CCCC3)c2cc(Cl)ccc2O1 (centres undefined) | - | - | - | - | 0 | -
O=C(c1ccccc1)c1ccc(Oc2ncccn2)cc1 | 0 | 0 | 0 | 58 | 0 | 0
